From PubChem BioAssay (NCI)
About 83,000 compounds went through this panel and 20% of them were active in at least one assay; those are over-represented in the sample as a whole.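 Testing used 96-well plates and a 48-hour single-concentration exposure. Example: -40 means 40% of the starting cells died.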 Values without a mark were called inactive. The source made the active and inactive calls. The calls were made as follows: active = growth percent below 10; inactive = the rest.

Tested on: NCI-H522 lung
Test: NCI-60 one-dose screen, 48 h (100 = growth as untreated, 0 = no growth, -100 = all killed)
Conditions: 10 µM unless noted

| Compound | growth |
| --- | --- |
| Nc1nc(Nc2ccccc2)c(C=Nc2ccccc2)c(=O)[nH]1 | 57.9% |
| CNC(=O)c1cc(Oc2cccc3nc(Nc4ccc(Oc5ccccc5)cc4)ccc23)ccn1 | 62.7% |
| CN1CC[C@@H](c2c(O)cc(O)c3c(=O)cc(-c4ccccc4Cl)oc23)[C@@H]1CO | -13.8% (active) |
| Cc1[nH]n(C(N)=S)c(=O)c1N=Nc1ccc(S(=O)(=O)Nc2ccncn2)cc1 | 99.7% |
| COCCN1CCN(Cc2ccc(-c3n[nH]c4c3C(=O)c3c(NC(=O)NN5CCOCC5)cccc3-4)cc2)CC1 | -34.1% (active) |
| CN(c1ncccc1CNc1nc(Nc2ccc3c(c2)CC(=O)N3)ncc1C(F)(F)F)S(C)(=O)=O | -22.4% (active) |
| COc1cc(N2CCC(N3CCN(C)CC3)CC2)ccc1Nc1ncnc(Nc2ccccc2S(=O)(=O)C(C)C)n1 | 80.5% |
| O=C(COc1ccc(/C=C2\Cc3ccc(Cl)cc3C2=O)cc1)Nc1nccs1 | -7.85% (active) |
| O=C(c1ccc(/C=C/c2n[nH]c3ccccc23)cc1)N1CCNCC1 | 36.2% |
| O=C(O)C1(Cc2cccc(Nc3nccs3)n2)CCC(Oc2cccc(Cl)c2F)CC1 (stereo unspecified) | -3.77% (active) |
| Cc1cc(O)cc(-c2c(-c3ccnc(-c4cccnc4)c3)cnn2C)c1 | 46.9% |
| Cc1c(CN2CCN(C(=O)[C@H](C)O)CC2)sc2c(N3CCOCC3)nc(-c3cnc(N)nc3)nc12 | -12.2% (active) |
| CN1CCN(c2ccc(C(=O)Nc3n[nH]c4ccc(Cc5cc(F)cc(F)c5)cc34)c(NC3CCOCC3)c2)CC1 | -70.6% (active) |
| C#Cc1cccc(Nc2ncnc3cc(OCCOC)c(OCCOC)cc23)c1 | -6.57% (active) |
| COc1ccc(Nc2ncccc2NC(=O)c2cn(Cc3cccc(Oc4ccccc4)c3)nn2)cc1 | 77.8% |
| O=C1NC(=O)[C@@H](c2cn3c4c(cccc24)CCC3)[C@@H]1c1c[nH]c2ccccc12 | -0.0655% (active) |
| Cc1cc(-c2cc(O)ccc2Cl)cc2nnc(Nc3ccc(OCCN4CCCC4)cc3)nc12 | -49.5% (active) |
| C=CCN(/C=C1/C(=O)O[C@H](COC)[C@@]2(C)C1=C(O)C(=O)C1=C2[C@H](OC(C)=O)C[C@]2(C)C(=O)CC[C@@H]12)CC=C | 13.5% |
| CNC(=O)c1nn(C)c2c1C(C)(C)Cc1cnc(Nc3ccc(N4CCN(C)CC4)cc3)nc1-2 | -29.4% (active) |
| CC(C)Nc1cc(-c2c[nH]c(C(=O)N[C@H](CO)c3cccc(Cl)c3)c2)c(Cl)cn1 | 22.2% |
| COc1ccc(Cc2cc(-c3ccccc3C)n[nH]c2=O)cc1 | 105% |
| CC(C)[C@@H]1CC[C@@H]2[C@@H]1[C@H](OC(=O)/C=C/c1ccccc1)[C@]1(C(C)C)C[C@@H](OC(=O)CO)[C@@]2(C)O1 | 65.9% |
| Cc1ncc(-c2ccnc(Nc3ccc(S(C)(=O)=O)cc3)n2)n1C(C)C | -24.9% (active) |
| C/C=C/C=N/NC(=S)Nc1ccccc1 | 82.7% |
| Cc1nn(-c2ccccc2)c2c1N=c1s/c(=C\c3cn(-c4ccccc4)nc3-c3ccc(Cl)cc3)c(=O)n1C(C)N2 (stereo unspecified) | 10.2% |
| COc1cc2c(cc1OCCCN1Cc3ccc(OCCCCC(=O)N4CCC(CCN5CCCC5)CC4)cc3C1)N=C(N)C21CCCC1 | 50.7% |
